Several values for one entry are separate records, joined by “and”; a condition that tells them apart may be missing. Equal values may be shown once. Activity calls are given as the source filed them.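 The calls were made as follows, unless noted: active = compounds that lower survival of HCT116 colon cancer cells in the luminescence readout, no numeric limit stated; inactive = the rest.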
How the values were obtained:
[1] = hESC survival regulators, cell-based (AID 493140; call rule not given here;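 also: cells exposed to compounds for four days before counting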); conditions: human embryonic stem cell survival screen; stronger effect = higher value
[2] = stimulators of nuclear beta-catenin in C2C12, primary screen, imaging, WNT3A-conditioned medium, mouse C2C12, NPC library (AID 1117326; in the data active = nuclear beta-catenin stimulation mostly above about 4.2%, no sharp cut-off; inactive = mostly below about 10%); conditions: stronger effect = higher value
[3] = growth inhibition of GSK3B-pretreated HCT116 cells – cell-based, CellTiter-Glo, 0.2 to 20 µM (AID 1117336;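 active = compounds lowering colon cancer cell viability after pretreatment blocking the GSK3B kinase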); conditions: HCT116 viability after GSK3B inhibitor, at 20 µM, stronger effect = higher value
[4] = HCT116 colon cancer cell growth inhibition, primary screen, CellTiter-Glo luminescence, NPC library (AID 1117342); conditions: at 20 µM (top of the series)
[5] = CellTiter-Glo luminescent readout of SW480 viability loss, NPC library primary (AID 1117343;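 active = compounds that lower viability of the colon cancer cells in the luminescence readout, with no numeric limit stated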); conditions: CellTiter-Glo luminescence; at 20 µM (top of the series) unless noted
[6] = decreased DLD-1 cellular survival, CellTiter-Glo luminescent readout, NPC compound collection, primary HTS (AID 1117346;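 active = compounds that lower survival of DLD-1 colon cancer cells in the luminescence readout, no cutoff given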); conditions: DLD-1 viability, CellTiter-Glo luminescence; at 20 µM (top of the series)
[7] = target: 6-phosphogluconate dehydrogenase, decarboxylating (Homo sapiens) (UniProt P52209); assay: 6PGD enzyme inhibitors, primary screen, biochemical, human, recombinant enzyme, NADPH absorbance (AID 1159550;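 active = at least 20% inhibition of 6-phosphogluconate dehydrogenase activity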); conditions: recombinant 6PGD, NADPH absorbance 341 nm; at 10 µM; stronger effect = higher value
[8] = modulation of C. elegans fzo-1 (AID 1259413; call rule not given here;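 also: fzo-1 mutant C. elegans worms in liquid wells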); conditions: C. elegans fzo-1 modulator screen, mean read-out; stronger effect = higher value
[9] = differential killing of epithelial or mesenchymal cells, primary screen, imaging, PC-3E GFP, TEM4-18 mCherry, co-culture (AID 1345086;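 active = compounds killing one labelled cell type while sparing the other, by normalised counts and ratio limits, not self-fluorescent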;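 also: cells exposed to compound for 72 h before imaging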;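 as to red/green cell ratio (normalised): normalised mesenchymal count divided by normalised epithelial count so high means epithelial killing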); conditions: imaging cell counts, at 1 µM
[10] = sensitizers of A549 cells to miR-34 induction, primary screen, imaging, A549 dox-inducible miR-34, nuclei and caspase counts (AID 1347080;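 active = compounds whose cell count with miR-34 switched on is under 0.7 times the count with it off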); conditions: A549 miR-34 inducible, Hoechst nuclei count, 48 h
[11] = target: NAD(+) hydrolase SARM1 (Homo sapiens) (UniProt Q6SZW1); assay: SARM1 TIR NADase inhibitors, cell lysate, NAD-Glo luminescence (AID 1508614;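 active = compound whose remaining NAD level is above about 45 nM, limit read from the data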;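 also: higher remaining NAD means stronger inhibition of SARM1 NADase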); conditions: SAM-TIR HEK293T lysate NADase, at 1 µM, stronger effect = higher value
[12] = target: Mitogen-activated protein kinase 7 (Homo sapiens) (UniProt Q13164); assay: ERK5 transactivation activators in reporter cells, primary screen, cell-based, HTS (AID 1508626;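 active = luciferase signal above three times the same-plate solvent-only control wells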;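 also: luciferase driven by Gal4-ERK5 fusion binding five Gal4 sites before minimal TATA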); conditions: HeLa Gal4-ERK5 transactivation, 18 h, at 5 µM, stronger effect = higher value
[13] = viability rescue of complex I mutant cybrids, primary screen, cell-based, galactose medium, ATP luminescence (AID 1645843;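 active = z-score of at least 1.8 in each of two replicates, scored against plate mean and spread of sample wells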;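 also: positive z means more ATP and so rescue of galactose-driven cybrid death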); conditions: complex I mutant cybrid cells, 72 h, stronger effect = higher value
[14] = stimulators of insulin release from INS-1E, primary screen, cell-based, 5 mM glucose, NPC library (AID 1117329;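 active = compound raises insulin release from rat beta cells at 5 mM glucose, no numeric limit stated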); conditions: rat INS-1E insulin secretion, at 10 µM, stronger effect = higher value
[15] = inhibition of endothelial tube formation, primary screen, imaging, VEGF stimulated, CD31 staining, tube area, NPC library (AID 1117340;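 active = compound that reduces growth-factor-driven endothelial tube area in a mixed cell culture, no cutoff stated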); conditions: VEGF-stimulated ADSC/ECFC co-culture, at 10 µM, stronger effect = higher value
[16] = glucagon-like peptide 1 release enhancers, primary assay, NCI-H716 cell line, NPC library (AID 1117341;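 active = compound raises GLP1 secretion from the human gut endocrine cells, with no numeric limit stated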); conditions: NCI-H716 cells, at 10 µM, stronger effect = higher value
[17] = stronger effect = lower value, cell number ratio, induced over uninduced
[18] = measured here: relative caspase fold change +Dox/-Dox
[19] = measured here: total cells with miR-34 induction, stronger effect = lower value
[20] = measured here: total cells without miR-34 induction

Chain of 6-phosphogluconate dehydrogenase, decarboxylating (Homo sapiens) (P52209 whole entry, looked up): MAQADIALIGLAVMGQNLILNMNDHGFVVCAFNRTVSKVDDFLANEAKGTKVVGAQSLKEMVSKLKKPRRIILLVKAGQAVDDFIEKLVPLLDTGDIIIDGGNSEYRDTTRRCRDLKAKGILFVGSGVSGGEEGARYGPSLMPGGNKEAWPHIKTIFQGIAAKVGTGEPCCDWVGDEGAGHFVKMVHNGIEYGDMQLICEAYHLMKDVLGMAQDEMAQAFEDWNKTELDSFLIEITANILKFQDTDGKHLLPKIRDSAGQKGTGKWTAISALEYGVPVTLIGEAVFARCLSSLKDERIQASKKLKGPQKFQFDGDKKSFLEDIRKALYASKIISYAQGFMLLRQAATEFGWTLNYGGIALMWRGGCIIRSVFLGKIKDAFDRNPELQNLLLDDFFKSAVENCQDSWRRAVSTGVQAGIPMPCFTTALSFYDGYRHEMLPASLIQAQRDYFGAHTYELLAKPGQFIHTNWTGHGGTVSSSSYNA
Chain of NAD(+) hydrolase SARM1 (Homo sapiens) (Q6SZW1 whole entry, looked up, the tested form may be a part): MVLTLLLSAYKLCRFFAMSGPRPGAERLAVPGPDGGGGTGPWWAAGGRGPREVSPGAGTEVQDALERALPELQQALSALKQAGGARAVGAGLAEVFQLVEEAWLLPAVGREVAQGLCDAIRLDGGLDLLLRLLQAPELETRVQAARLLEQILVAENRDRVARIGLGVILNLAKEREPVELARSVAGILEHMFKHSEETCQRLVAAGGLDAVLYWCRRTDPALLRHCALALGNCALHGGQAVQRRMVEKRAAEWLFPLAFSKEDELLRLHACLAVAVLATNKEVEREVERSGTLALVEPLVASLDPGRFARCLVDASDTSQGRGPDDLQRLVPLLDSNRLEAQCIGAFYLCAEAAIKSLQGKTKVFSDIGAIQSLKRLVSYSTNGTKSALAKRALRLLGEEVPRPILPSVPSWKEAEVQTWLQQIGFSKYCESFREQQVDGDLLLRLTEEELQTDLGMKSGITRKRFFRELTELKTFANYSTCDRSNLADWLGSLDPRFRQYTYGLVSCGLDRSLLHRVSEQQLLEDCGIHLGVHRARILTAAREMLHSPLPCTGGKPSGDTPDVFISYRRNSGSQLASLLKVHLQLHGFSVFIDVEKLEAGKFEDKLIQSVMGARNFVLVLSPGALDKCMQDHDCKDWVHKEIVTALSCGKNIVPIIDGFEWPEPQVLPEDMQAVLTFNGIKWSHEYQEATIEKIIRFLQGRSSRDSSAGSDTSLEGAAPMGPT
Chain of Mitogen-activated protein kinase 7 (Homo sapiens) (Q13164 whole entry, looked up, the tested form may be a part): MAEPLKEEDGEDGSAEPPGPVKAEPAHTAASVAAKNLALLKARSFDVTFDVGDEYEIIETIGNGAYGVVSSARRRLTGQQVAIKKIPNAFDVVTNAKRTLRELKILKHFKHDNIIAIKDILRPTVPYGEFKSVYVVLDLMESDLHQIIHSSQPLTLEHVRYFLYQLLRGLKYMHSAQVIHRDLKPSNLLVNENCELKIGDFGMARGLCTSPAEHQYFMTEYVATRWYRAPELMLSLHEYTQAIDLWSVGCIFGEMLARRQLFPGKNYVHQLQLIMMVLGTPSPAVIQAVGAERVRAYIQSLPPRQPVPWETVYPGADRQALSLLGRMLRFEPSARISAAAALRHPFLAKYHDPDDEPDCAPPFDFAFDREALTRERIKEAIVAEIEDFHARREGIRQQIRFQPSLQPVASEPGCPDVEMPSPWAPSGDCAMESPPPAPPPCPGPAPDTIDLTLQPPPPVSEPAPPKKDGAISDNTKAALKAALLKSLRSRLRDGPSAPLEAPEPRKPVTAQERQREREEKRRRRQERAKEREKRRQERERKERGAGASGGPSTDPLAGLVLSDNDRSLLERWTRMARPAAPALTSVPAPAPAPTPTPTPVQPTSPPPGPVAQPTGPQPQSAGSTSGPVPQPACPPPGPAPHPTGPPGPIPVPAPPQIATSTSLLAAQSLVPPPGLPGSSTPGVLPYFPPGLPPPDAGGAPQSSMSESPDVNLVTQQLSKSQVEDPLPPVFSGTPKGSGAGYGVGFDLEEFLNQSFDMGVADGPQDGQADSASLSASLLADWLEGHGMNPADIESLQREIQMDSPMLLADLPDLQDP

CN1C(=O)CC[C@H]1c1cccnc1
survival [1]: 19.8 (inactive) | nuclear beta-catenin stimulation ([2]; at 10 µM): -1.4% (inactive) | nuclear beta-catenin stimulation ([2]; stimulation, at 2 µM): 5.5% | viability decrease [3]: 22.7% (inactive) | inhibition of viability [4]: 12.8% (inactive) | viability decrease (inhibition) [5]: -3% (inactive) | viability decrease (inhibition) [6]: 14.2% (inactive) | inhibition [7]: 7.9% (inactive) | mean signal [8]: 242 (inactive) | red/green cell ratio (normalised) ([9]; actives lie on both sides, counts scaled to control wells, 1 = unselective): 1.08 (inactive) | normalised cell number ([9]; measured here: epithelial PC-3E GFP cell survival): 1.13 | normalised cell number ([9]; measured here: mesenchymal TEM4-18 mCherry cell survival): 1.23 | fold change [10, 17]: 1 (inactive) and 0.929 (inactive) and 0.864 (inactive) | fold change [10, 18]: 1.81 and 1.06 and 0.497 | cell count [10, 19]: 10100 and 7880 and 10300 | cell count [10, 20]: 10100 and 8480 and 11900 | remaining NAD [11]: 22 nM (inactive) | luciferase signal [12]: 64 AU (inactive) | z-score [13]: 0.48 (inactive)

COCCOCC(OC)OC
nuclear beta-catenin stimulation ([2]; at 10 µM): 1.2% (inactive) | nuclear beta-catenin stimulation ([2]; stimulation, at 2 µM): 10.8% | viability decrease [3]: 0.6% (inactive) | inhibition of viability [4]: 12.5% (inactive) | viability decrease (inhibition) [5]: -8.8% (inactive) | viability decrease (inhibition) [6]: 6.9% (inactive)

C[C@@H](c1ncncc1F)C(O)(Cn1cncn1)c1ccc(F)cc1F (some centres undefined)
insulin secretion stimulation [14]: 3.8% (inactive) | viability decrease [3]: -3.3% (inactive) | tube area decrease [15]: -5.2% (inactive) | GLP1 secretion stimulation [16]: -0.7% (inactive) | inhibition of viability [4]: 11.9% (inactive) | viability decrease (inhibition) [5]: 4.6% (inactive) | viability decrease (inhibition) [6]: -4.3% (inactive)

CCO[C@H](Cc1ccc(OCCc2ccc(OS(C)(=O)=O)cc2)cc1)C(=O)O
nuclear beta-catenin stimulation ([2]; at 10 µM): 1.2% (inactive) | nuclear beta-catenin stimulation ([2]; stimulation, at 2 µM): 7.6% | viability decrease [3]: 8.6% (inactive) | inhibition of viability [4]: -7.7% (inactive) | viability decrease (inhibition) [5]: -5.9% (inactive) | viability decrease (inhibition) [6]: -11.3% (inactive)

COc1ccccc1N1CCN(CCCCNC(=O)c2ccc(-c3ccc(C(C)=O)cc3)cc2)CC1
nuclear beta-catenin stimulation ([2]; at 10 µM): 9.8% (inactive) | nuclear beta-catenin stimulation ([2]; stimulation, at 2 µM): 9.2% | viability decrease [3]: 55.6% (active) | inhibition of viability [4]: 51.4% (active) | viability decrease (inhibition) [5]: 69.7% (active) | viability decrease (inhibition) [6]: 13.8% (inactive) | fold change [10, 17]: 0.929 (inactive) | fold change [10, 18]: 0.93 | cell count [10, 19]: 8920 | cell count [10, 20]: 9600 | z-score [13]: -0.635 (inactive)

— PubChem BioAssay
